For assay [1], the target named is Luciferin 4-monooxygenase (Photinus pyralis) (UniProt P08659). Kind of assay: Biochemical firefly luciferase enzyme assay for NPC (AID 624030).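 Note: purified P. pyralis luciferase at 10 nM with luciferin and ATP substrate; nearly all actives have a fitted effect of over 70% in size.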 In a few lines:
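Purified P. pyralis luciferase at 10 nM in 50 mM Tris Acetate (final), luminescence read within 5 minutes of enzyme addition to compounds. Activity normalised to PTC124 versus DMSO; concentration-response curves classed by r2, magnitude and activity.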

In another assay the test system is CP266. Description: qHTS profiling for inhibitors of Plasmodium falciparum proliferation (AID 504749). Note: nearly all actives have a fitted effect of over 60% in size. Note: potency is the fitted concentration of half-maximal effect. As to conditions: P. falciparum in erythrocytes, SYBR Green DNA, 72 h; series mostly up to 28.7 µM. In short, it runs like this: (§1)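 P. falciparum-infected erythrocytes (0.3% parasitemia, 2.5% hematocrit) incubated with compound 72 h at 37 C, 5% CO2. Parasite DNA detected by SYBR Green after lysis, overnight at room temperature; normalised to 0.29 uM artemisinin and DMSO.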

The test system of the next assay is CP268. Described as above. The following applies: P. falciparum in erythrocytes, SYBR Green DNA, 72 h; series mostly up to 28.7 µM. In a few lines:
as §1

The next assay relates to CP269. The assay is described as above. As to conditions: P. falciparum in erythrocytes, SYBR Green DNA, 72 h; series mostly up to 28.7 µM. In a few lines:
as §1

In another assay the test system is CP297. The assay is described as above. As to conditions: P. falciparum in erythrocytes, SYBR Green DNA, 72 h; series mostly up to 28.7 µM. In a few lines:
as §1

A further assay concerns CP305. Described as above. As to conditions: P. falciparum in erythrocytes, SYBR Green DNA, 72 h; series mostly up to 28.7 µM. In a few lines: as §1
A further assay has as its system CP325. The assay is described as above. As to conditions: P. falciparum in erythrocytes, SYBR Green DNA, 72 h; series mostly up to 28.7 µM. In a few lines: as §1
The test system of a further assay is CP329. The assay is described as above. The following applies: P. falciparum in erythrocytes, SYBR Green DNA, 72 h; series mostly up to 28.7 µM. In a few lines:
as §1

The test system of another assay is CP335. Described as above. The following applies: P. falciparum in erythrocytes, SYBR Green DNA, 72 h; series mostly up to 28.7 µM. In short, it runs like this: as §1
A further assay has as its system DIV14. Described as above. The following applies: P. falciparum in erythrocytes, SYBR Green DNA, 72 h; series mostly up to 28.7 µM. In short, it runs like this:
as §1

The subject of the next assay is ECU. The assay is described as above. The following applies: P. falciparum in erythrocytes, SYBR Green DNA, 72 h; series mostly up to 28.7 µM. In a few lines:
as §1

For a further assay, the system named is GB4. Described as above. The following applies: P. falciparum in erythrocytes, SYBR Green DNA, 72 h; series mostly up to 28.7 µM. In short, it runs like this: as §1
Another assay concerns JCK. Described as above. As to conditions: P. falciparum in erythrocytes, SYBR Green DNA, 72 h; series mostly up to 28.7 µM. In short, it runs like this:
as §1

Another assay has as its system P93_24. The description is as above. The following applies: P. falciparum in erythrocytes, SYBR Green DNA, 72 h; series mostly up to 28.7 µM. In short, it runs like this:
as §1

Another assay deals with PAD. The description is as above. As to conditions: P. falciparum in erythrocytes, SYBR Green DNA, 72 h; series mostly up to 28.7 µM. In short, it runs like this:
as §1

For a further assay, the system named is PC15. The description is as above. The following applies: P. falciparum in erythrocytes, SYBR Green DNA, 72 h; series mostly up to 28.7 µM. In a few lines:
as §1

The next assay deals with PC26. Described as above. The following applies: P. falciparum in erythrocytes, SYBR Green DNA, 72 h; series mostly up to 28.7 µM. In a few lines: as §1
A further assay concerns PC49. Described as above. The following applies: P. falciparum in erythrocytes, SYBR Green DNA, 72 h; series mostly up to 28.7 µM. In short, it runs like this:
as §1

The test system of the next assay is TAB109. Described as above. The following applies: P. falciparum in erythrocytes, SYBR Green DNA, 72 h; series mostly up to 28.7 µM. In short, it runs like this: as §1
Another assay concerns TAB113. The description is as above. The following applies: P. falciparum in erythrocytes, SYBR Green DNA, 72 h; series mostly up to 28.7 µM. In a few lines: as §1

The results in this text go back to PubChem BioAssay (NCATS).

Results filed as inconclusive are left out. The source made the active and inactive calls. Calls come from the whole dose curve; as a rule, active = well fitted inhibition curve with a large enough effect; inconclusive = small, poorly fitted or top-dose-only effect; inactive = flat fitted curve, though single readings scatter.

Sequence of Luciferin 4-monooxygenase (Photinus pyralis) (P08659 whole entry, looked up): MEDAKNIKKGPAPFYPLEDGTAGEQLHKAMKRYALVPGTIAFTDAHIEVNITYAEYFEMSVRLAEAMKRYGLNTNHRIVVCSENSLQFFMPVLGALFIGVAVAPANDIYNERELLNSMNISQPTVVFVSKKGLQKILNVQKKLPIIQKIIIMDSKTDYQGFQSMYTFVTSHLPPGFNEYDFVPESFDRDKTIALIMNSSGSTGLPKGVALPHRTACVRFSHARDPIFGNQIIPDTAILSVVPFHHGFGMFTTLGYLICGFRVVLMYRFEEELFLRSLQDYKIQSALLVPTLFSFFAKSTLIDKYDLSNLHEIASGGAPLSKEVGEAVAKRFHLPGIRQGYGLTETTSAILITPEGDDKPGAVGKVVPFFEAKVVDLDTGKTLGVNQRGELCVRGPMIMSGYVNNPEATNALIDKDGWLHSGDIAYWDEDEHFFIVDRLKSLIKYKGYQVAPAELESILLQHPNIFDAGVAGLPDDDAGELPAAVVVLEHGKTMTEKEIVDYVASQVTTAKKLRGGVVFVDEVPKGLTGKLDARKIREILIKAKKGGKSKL

Consider `NC[C@@H]1O[C@H](OC2[C@@H](CO)O[C@@H](OC3[C@H](O)[C@H](N)C[C@H](N)[C@H]3OC3O[C@H](CO)[C@@H](O)[C@H](O)[C@@H]3N)[C@H]2O)C(N)[C@H](O)[C@@H]1O` (stereo not given in full), for which the Potency entry (in assay [1]; in the assay on CP266; with CP268; with CP269; in the assay with CP297; in the assay with CP305) was “inactive” each time. Moreover, the Potency result in the assay with CP325, in the assay on CP329, in the assay on CP335, in the assay with DIV14, in the assay on ECU and with GB4 was “inactive” each time. The Potency entry in the assay on JCK, with P93_24, with PAD, in the assay on PC15, in the assay with PC26 and in the assay on PC49 was “inactive” throughout. Also, the Potency result in the assay on TAB109 and in the assay on TAB113 was “inactive” throughout.
As to `COc1cccc(OC)c1C(=O)NC1C(=O)N2C1SC(C)(C)C2C(=O)O` (stereo not given), the Potency result (in assay [1]; in the assay on CP266; in the assay with CP268; in the assay on CP269; in the assay on CP297; with CP305) was “inactive” each time. Moreover, the Potency result in the assay with CP325, in the assay with CP329, in the assay on CP335, with DIV14, in the assay on ECU and with GB4 was “inactive” each time. In addition, the Potency result with JCK, in the assay on P93_24, with PAD, in the assay with PC15, with PC26 and with PC49 was “inactive” throughout. Also, the Potency entry in the assay on TAB109 and in the assay with TAB113 was “inactive” throughout.
Turning to `CC(=O)OCC(=O)[C@@]1(O)CCC2C3CCC4=CC(=O)C=CC4(C)C3C(O)C[C@]21C` (stereo not given in full), the Potency entry (in assay [1]; with CP266; in the assay on CP268; in the assay on CP269; with CP297; in the assay with CP305) was “inactive” throughout. Also, the Potency result with CP325, with CP329, with CP335, with DIV14, in the assay with ECU and in the assay with GB4 was “inactive” throughout. Also, the Potency entry with JCK, in the assay on P93_24, in the assay with PAD, in the assay with PC15, in the assay on PC26 and in the assay with PC49 was “inactive” each time. Further, the Potency entry with TAB109 and in the assay on TAB113 was “inactive” in each case.
As for `CC(C)C[C@@H](NC(=O)[C@@H](Cc1ccccc1)NC(=O)c1cnccn1)B(O)O`, in [1], the Potency result is “inactive”. Further, the Potency in the assay with CP266 was 379 nM (active); with CP268 it was 135 nM (active); in the assay on CP269, 151 nM (active); in the assay on CP297, 379 nM (active); in the assay on CP305, 757 nM (active); in the assay on CP325, 151 nM (active). The Potency was 120 nM (active) with CP329; 107 nM (active) in the assay on CP335; 601 nM (active) with DIV14; 126 nM (active) with ECU; 120 nM (active) with GB4; 141 nM (active) with JCK. The Potency is 158 nM (active) in the assay on P93_24; 141 nM (active) in the assay with PAD; 316 nM (active) in the assay on PC15; 338 nM (active) with PC26; 158 nM (active) in the assay with PC49; 70.8 nM (active) in the assay on TAB109. In the assay on TAB113, the Potency was 100 nM (active).
Consider `CC1(C)OC[C@@H]2O[C@@]3(C(=O)O)OC(C)(C)O[C@@H]3[C@@H]2O1`, for which the Potency result (in assay [1]; with CP266; with CP268; in the assay on CP269; in the assay with CP297; in the assay with CP305) was “inactive” each time. Further, the Potency result in the assay on CP325, with CP329, in the assay on CP335, with DIV14, in the assay on ECU and in the assay on GB4 was “inactive” throughout. For the same molecule, the Potency result in the assay with JCK, in the assay with P93_24, in the assay on PAD, in the assay on PC15, with PC26 and in the assay on PC49 was “inactive” each time. The Potency result with TAB109 and in the assay with TAB113 was “inactive” throughout.
Take `CC1(C)C2CC[C@]1(C)[C@@H](O)C2`: the Potency result (in assay [1]; in the assay on CP266; in the assay with CP268; with CP269; with CP297; with CP305) was “inactive” each time. Moreover, the Potency entry with CP325, with CP329, with CP335, in the assay with DIV14, in the assay on ECU and in the assay with GB4 was “inactive” each time. Moreover, the Potency result in the assay with JCK, in the assay with P93_24, with PAD, in the assay with PC15, with PC26 and with PC49 was “inactive” in each case. The Potency entry in the assay with TAB109 and in the assay with TAB113 was “inactive” each time.
Consider `O=C1NC(=O)C2C3C=CC(C3)C12` (stereo not given), for which the Potency entry (in [1]; with CP266; in the assay on CP268; in the assay with CP269; with CP297; in the assay on CP305) was “inactive” in each case. For the same molecule, the Potency entry with CP325, in the assay with CP329, with CP335, in the assay on DIV14, in the assay with ECU and in the assay with GB4 was “inactive” in each case. For the same molecule, the Potency result in the assay on JCK, in the assay with P93_24, in the assay on PAD, in the assay on PC15, in the assay on PC26 and with PC49 was “inactive” in each case. The Potency result with TAB109 and with TAB113 was “inactive” each time.
